G9a block: qHTS Assay for Inhibitors of Histone Lysine Methyltransferase G9a; G9a H3K9 monomethylation, AlphaScreen, 2 h; Potency, µM (titrated, usually from 102 µM), for inactives: at the highest dose activity, negative = inhibition, usual class: inhibitors; 8.8% of 350,000 active; AID 504332, 2011; also: potency is read from the fitted curve at half-maximal effect; % is scaled to controls: 0 for no effect and ±100 for the full control effect; nearly all actives have a fitted effect of over 75% in size
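AlphaScreen read-out: biotin-H3K9 peptide (500 nM) methylation by 20 nM enzyme with 20 uM SAM, 2 h at room temperature after 15 min compound preincubation; anti-monomethyl H3K9 antibody plus donor/acceptor beads, 10 min dark.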
PI5P4K alpha inh: qHTS for Inhibitors of phosphatidylinositol 5-phosphate 4-kinase (PI5P4K). Phosphatidylinositol 5-phosphate 4-kinase type-2 alpha (Homo sapiens), P48426. PI5P4Kalpha enzyme, ADP-Glo luminescence, 60 min; active compounds read low. max response, %. 1.2% of 330,000 active; active = max response of -50% or lower; inconclusive = between -30% and -50%; inactive = -30% or higher; also: value at the top dose of about 77 µM; % is scaled to controls: 0 for no effect and ±100 for the full control effect
Target sequence (P48426 whole entry, looked up): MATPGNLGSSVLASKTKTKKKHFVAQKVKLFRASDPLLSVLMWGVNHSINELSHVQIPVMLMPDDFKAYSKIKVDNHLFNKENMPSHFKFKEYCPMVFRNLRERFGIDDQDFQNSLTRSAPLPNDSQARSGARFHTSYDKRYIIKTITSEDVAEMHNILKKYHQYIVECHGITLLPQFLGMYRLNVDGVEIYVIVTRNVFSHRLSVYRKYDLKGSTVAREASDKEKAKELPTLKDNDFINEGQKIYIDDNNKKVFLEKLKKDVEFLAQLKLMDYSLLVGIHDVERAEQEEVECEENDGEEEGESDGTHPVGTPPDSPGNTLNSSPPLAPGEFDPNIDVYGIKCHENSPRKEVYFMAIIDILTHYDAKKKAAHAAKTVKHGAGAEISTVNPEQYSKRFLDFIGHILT
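Single end-point luminescence (ADP-Glo) quantified ADP from PI5P4Kalpha turnover; ATP 5 microM final, 1 h at RT, 0.1% CHAPS and 0.28 mM EGTA in HEPES pH 7.4.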
JMJD2A Tudor: qHTS Assay for Inhibitors of JMJD2A-Tudor Domain; AlphaScreen JMJD2A-Tudor / H3K4me3 peptide binding; Potency, µM (titrated, usually from 114 µM), for the others: at the top dose activity change, negative = inhibition, actives largely listed as inhibitors; 4.4% of 390,000 active; AID 504339, 2011; also: potency is read from the fitted curve at half-maximal effect; % is scaled to controls: 0 for no effect and ±100 for the full control effect; nearly all actives have a fitted effect of over 50% in size
HP1b binding inh: HTS for Inhibitors of HP1-beta Chromodomain Interactions with Methylated Histone Tails. Potency, µM (series often up to 114 µM), without a hit: at the top dose activity change, negative = inhibition, actives largely listed as inhibitors. 0.56% of 390,000 active. AID 540317, 2011. AlphaScreen HP1-beta / biotin-H3K9me3 peptide binding; also: potency is read from the fitted curve at half-maximal effect; nearly all actives have a fitted effect of over 70% in size
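AlphaScreen: HP1-beta (50 nM) preformed 30 min with biotin-H3(1-18)K9me3 peptide (50 nM) in PBS pH 7.4, 0.01% Tween-20. Compound added for 30 min at RT, then streptavidin donor/nickel chelate acceptor beads (10 ug/mL) for 30 min.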
PLK1 PBD inh: qHTS for Inhibitors of PLK1-PDB (polo-like kinase 1 - polo-box domain): Primary Screen. Plk1 PBD binding of FITC phosphopeptide, fluorescence polarization. Potency, µM, without a hit: max response, negative = inhibition, most hits filed as inhibitors. 2.8% of 360,000 active. AID 720504, 2013; also: potency is read from the fitted curve at half-maximal effect; series mostly up to about 57 µM; % is scaled to controls: 0 for no effect and ±100 for the full control effect; nearly all actives have a fitted effect of over 65% in size
BAZ2B inh: qHTS Assay for Inhibitors of BAZ2B. Bromodomain adjacent to zinc finger domain protein 2B (Homo sapiens), Q9UIF8. AlphaScreen BAZ2B-H3K14Ac peptide displacement. Potency, µM (titrated, usually from 114 µM), for the others: at the top dose activity change, negative = inhibition, hits mostly inhibitors. 4.4% of 360,000 active. AID 504333, 2011; also: potency is read from the fitted curve at half-maximal effect; % is scaled to controls: 0 for no effect and ±100 for the full control effect; nearly all actives have a fitted effect of over 60% in size
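Complex of BAZ2B and biotin-H3K14Ac (50 nM apiece) forms over 30 min at RT, then faces library compounds up to 110 uM for another 30 min; AlphaScreen beads added, 20 min dark incubation, luminescence read.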
Numbers without * were called inactive; ? = inconclusive; . = not tested or not shown; [ ] = remark or other dose. A selection: hits, their analogues and other compounds. The true share with any hit is near 12%. Unless noted, calls follow the shape of the dose curve; as a rule, active = well fitted curve in the direction sought with a large enough effect; inconclusive = small, poorly fitted or top-dose-only effect, or another doubt; inactive = no such curve, though single readings can be large; an effect the other way counts as inactive or inconclusive.

SMILES	G9a block	PI5P4K alpha inh	JMJD2A Tudor	HP1b binding inh	PLK1 PBD inh	BAZ2B inh
O=[N+]([O-])c1ccc(N2N=C(c3ccco3)CC2c2ccccc2)cc1 (configuration not stated)	7.9µM*	-22	-28%	-15%	-14%	?
Cc1ccc2nc(Cl)c(/C=N/Nc3ccc(C(=O)O)cc3)cc2c1	50µM*	-16	-25%	32%	?	?
Cc1cccc(C)c1-n1nnnc1C(c1ccnc2ccccc12)N1CCN(C/C=C/c2ccccc2)CC1 (configuration not stated)	.	-3	.	.	2%	.
CC(C)=C(NC(=O)c1ccccc1Cl)C(=O)NCCc1nc2ccccc2[nH]1	.	-1	.	.	2%	.
COc1ccc(OC)c(NC(=O)c2c(NC(=O)c3ccco3)sc3c2CCC3)c1	-26%[12.7 µM]	.	.	.	.	8%
COc1cc(OC)cc(-c2c(Sc3ccccc3)c3cc(-c4cnc(OC)nc4)ccc3n2C)c1	.	5	.	.	-11%	.
NC(=O)c1cc2ccccc2o/c1=N\NC(=O)c1ccc(F)cc1	11%	4	-18%	32%	-10%	-23%
COc1ccc(/C=N/N2CCN(C3c4ccccc4-c4ccccc43)CC2)cc1O	?	0	?	?	27µM*	35µM*
CCOC12NC(=O)CC(=O)N1C(c1ccccc1)=CS2 (configuration not stated)	50µM*	.	-16%	13%	-19%	-37%
O=C(Nc1nnc(-c2ccco2)o1)C1CCCCC1	?	-2	89µM*	34%	-4%	?
COC(=O)C(N)Cc1ccc(O)c(O)c1 (configuration not stated)	?	2	-15%	0%	-4%	-31%
CC(SC(=S)N1CCOCC1)C(=O)O (configuration not stated)	-1%[12.7 µM]	0	-21%	15%	-10%	25µM*
COc1cc(C2C3=C(Nc4nc(N)[nH]c(=O)c42)c2ccccc2C3=O)ccc1O (configuration not stated)	-11%[12.7 µM]	-71*	?	-9%	-7%	?
CCN(C(=O)c1cn(CC(C)C)c(=O)c2cc(OC)c(OC)cc12)c1cc(OC)ccc1OC	3%[59 µM]	.	-19%	5%	.	1%
CCCCn1c(=N)n(CC(=O)c2ccc([N+](=O)[O-])cc2)c2ccccc21	40µM*	.	.	.	.	-32%
COc1ccc(C)cc1Nc1nc(-c2c[nH]c3ccccc23)cs1	3.2µM*	-14	?	-24%[57 µM]	?	50µM*
CCOc1ccccc1NC(=O)CCc1c(C)nc2c(c(C)nn2-c2ccccc2)c1C	-10%[59 µM]	.	-1%	41%	.	-1%
CC(=O)OCC(C)n1[nH]c2ccccc2c1=O (configuration not stated)	.	8	.	.	-2%	.
COc1ccc(/C=C/C2=CC(C)(C)NC(=S)N2)cc1	8.9µM*	2	-8%[57.1 µM]	14%	-14%	-14%
CCOC(=O)c1scc(-c2ccccc2)c1S(=O)(=O)N1CCN(c2ccccc2OC)CC1	-6%[59 µM]	.	-18%	-1%	.	-37%
N#Cc1ccccc1OCC(=O)Nc1ccc(N2CCOCC2)cc1N1CCOCC1	-10%[12.7 µM]	0	-3%	21%	9%	0%
O=C(CSc1ccc([N+](=O)[O-])cn1)Nc1ccc2c(c1)OCO2	45µM*	-29	-23%	-11%	-18%	?
Cc1ccnc(NC(c2ccccc2)c2ccc3cccnc3c2O)c1 (configuration not stated)	.	-4	14µM*	-21%[57 µM]	?	.
Clc1ccc(-c2csc(NNC3=NCCCCC3)n2)cc1	5%[2.33 µM]	-19	?	-26%	?	-7%[57.1 µM]
COc1cc(/C=C2\C(=N)N3N=C(S(C)(=O)=O)SC3=NC2=O)ccc1OS(=O)(=O)c1ccc(C)cc1	10%[59 µM]	-80*	56µM*	-5%	24µM*	50µM*
CC(C)c1ccc(S(=O)(=O)c2cnc(SCC(=O)Nc3ccc(F)cc3F)nc2N)cc1	6%[59 µM]	.	-10%	20%	.	-4%
Cc1ccc(S(=O)(=O)C/N=C(/NC(=S)N(c2ccccc2)c2ccccc2)c2ccccc2)cc1	10µM*	.	?	9%	?	14%

High-throughput results as filed in PubChem.
